# Values without a mark were called inactive.
# Test system: Vero E6 infected with SARS-CoV-2
# Experiment: inhibition of SARS-CoV-2 cytopathic effect; higher = more antiviral protection, active = above 15
# Conditions: 48 h
SMILES,inhibition of SARS-CoV-2 cytopathic effect (1 nM),inhibition of SARS-CoV-2 cytopathic effect (8.33 nM),inhibition of SARS-CoV-2 cytopathic effect (100 nM),inhibition of SARS-CoV-2 cytopathic effect (833.33 nM),inhibition of SARS-CoV-2 cytopathic effect (10000 nM)
Clc1ccc(CSC(Cn2ccnc2)c2ccc(Cl)cc2Cl)cc1 (stereo not given) [sulconazole],-1.13%,2.09%,0.76%,-1.38%,-0.46%
O=C(O[C@H]1C[C@H]2CC[C@@H](C1)[N+]21CCCC1)C(O)(c1ccccc1)c1ccccc1 [trospium],-1.88%,0.55%,1.21%,-1.72%,-0.69%
[Cl][Ru-]([Cl])([Cl])[Cl].[Na+].c1ccc2[nH]ncc2c1.c1ccc2[nH]ncc2c1,2.72%,0.03%,1.2%,5.02%,18% (active)
CCn1nc(C2CCN(C(=O)CCO)CC2)nc1-c1cnc(N)c(-c2nnc(C(C)(C)C)o2)n1,-2.84%,1.6%,1.87%,-2.41%,-1.94%
COc1ccc2c(c1)C=C1Cn3c-2c(C2CCCCC2)c2ccc(cc23)C(=O)NS(=O)(=O)N(C)CCOCCN(C)C1=O,3.67%,0.37%,0.59%,2.72%,8.22%
Cc1nc(C)c(C)nc1C [chuanxiongzine],2.81%,0.85%,2.51%,5.75%,1.87%
O=C(Nc1ccc(O)cc1)c1ccccc1O [N-salicoylaminophenol],1.23%,2.05%,1.76%,2.47%,4.87%
CC(=O)Oc1ccccc1C(=O)Nc1ncc([N+](=O)[O-])s1 [nitazoxanide],4.76%,-3.73%,-1.27%,-0.63%,8.82%
O=c1c(-n2ccnn2)c[nH]n1-c1cc(N2CCOCC2)ncn1 [molidustat],1.15%,-0.02%,-0.4%,3.64%,2.32%
CNC(=O)c1ccc2c(c1)S(=O)(=O)c1ccccc1C2=O,0.15%,0.66%,1.63%,-1.32%,-0.42%
Cc1cc2c(C(N)=O)cccc2n1-c1nc2c(c(NCc3ccccc3)n1)COCC2,1.91%,-0.78%,-2.17%,11.2%,-31.7%
CN1CCN(C(c2ccccc2)c2ccc(Cl)cc2)CC1 (stereo not given) [chlorcyclizine],-1.24%,1.4%,-0.05%,-3.64%,-10.6%
CNC[C@H](O)c1cccc(O)c1 [phenylephrine],0.59%,1.75%,-0.82%,0.14%,-0.09%
COC(=O)N[C@@H](C)CNc1nccc(-c2cn(C(C)C)nc2-c2cc(Cl)cc(NS(C)(=O)=O)c2F)n1 [Encorafenib (LGX818)],0.31%,0.31%,2.88%,6.46%,-1.13%
CC(C)=CCC[C@]1(C)C=Cc2c(O)c3c(c(CC=C(C)C)c2O1)O[C@]12C(=C[C@@H]4C[C@H]1C(C)(C)O[C@@]2(C/C=C(/C)C(=O)O)C4=O)C3=O [gambogic-acid],2.13%,-0.37%,0.38%,4.87%,-14.3%
Nc1nc(Nc2ccc(S(N)(=O)=O)cc2)nn1C(=O)c1c(F)cccc1F,2.48%,1.33%,0.15%,-0.22%,10.8%
"c1ccc2c(Cc3c[nH]c4ccccc34)c[nH]c2c1 [3,3'-diindolylmethane]",0.74%,0.3%,4.3%,4.76%,3.8%
N[C@@H](C(=O)O)[C@@H](OCc1ccccc1)C(=O)O.N[C@H](C(=O)O)[C@H](OCc1ccccc1)C(=O)O,-0.96%,0.96%,-0.27%,-0.54%,1.19%
O=C1NCN(c2ccccc2)C12CCN(CC1COc3ccccc3O1)CC2 (stereo not given) [spiroxatrine],-0.76%,0.74%,1.03%,0.28%,0.38%

SMILES,inhibition of SARS-CoV-2 cytopathic effect (1 nM),inhibition of SARS-CoV-2 cytopathic effect (8.33 nM),inhibition of SARS-CoV-2 cytopathic effect (100 nM),inhibition of SARS-CoV-2 cytopathic effect (833.33 nM),inhibition of SARS-CoV-2 cytopathic effect (10000 nM)
CN1CCc2c(c3ccccc3n2Cc2ccc(C(=O)NO)cc2)C1 [tubastatin-A],-0.32%,0.16%,1.09%,-1.27%,-6.46%
COc1cc2nc(N3CCN(C(=O)C4CCCO4)CC3)nc(N)c2cc1OC (stereo not given) [terazosin],1.36%,-0.59%,-1.51%,-0.05%,1.35%
c1ccc2sc(SN3CCOCC3)nc2c1 [N-oxydiethylenebenzothiazole-2-sulfenamide],-2.53%,-1.68%,-1.37%,0.03%,-1.24%
CCOC(=O)C1=C[C@]2(CC)CCCN3CCc4c(n1c1ccccc41)[C@@H]32 [vinpocetine],-3.18%,0.85%,4.53%,1.98%,-1.06%
"CCCn1c(=O)c2nc(-c3ccccc3)[nH]c2n(CCC)c1=O [1,3-dipropyl-8-phenylxanthine]",-3.41%,-2.62%,-2.96%,-3.56%,-1.61%
CN(C)[C@@H]1C(O)=C(C(N)=O)C(=O)[C@@]2(O)C(O)=C3C(=O)c4c(O)cccc4[C@@](C)(O)[C@H]3[C@H](O)[C@@H]12 [oxytetracycline],-0.32%,-3.1%,-1.01%,-0.96%,-0.98%
CN(C)c1cccc(-c2c3c(=O)n(-c4ccccc4Cl)[nH]c3cc(=O)n2C)c1,-1.01%,2.2%,0.39%,-1.67%,9.86%
COc1nc(N)nc2c1ncn2[C@@H]1O[C@H](CO)[C@@H](O)[C@@H]1O [nelarabine],-1.29%,-1.48%,-0.71%,-0.9%,1.12%
CC1CS(=O)(=O)CCN1/N=C/c1ccc([N+](=O)[O-])o1 (stereo not given) [nifurtimox],-0.09%,0.8%,-1.28%,2.01%,1.23%
Nc1ccc(F)cc1NC(=O)c1ccc(CNC(=O)/C=C/c2cccnc2)cc1 [chidamide],0.62%,0.21%,-1.13%,1.82%,-0.06%
C[C@]1(Cn2ccnn2)[C@H](C(=O)O)N2C(=O)C[C@H]2S1(=O)=O [tazobactam],0.92%,-1.48%,2.92%,0.65%,2.47%
CCN(CC)CCOc1ccc(Nc2ncc3cc(-c4c(Cl)cccc4Cl)c(=O)n(C)c3n2)cc1,-0.79%,-0.21%,-2.93%,-9.61%,-31.3%
CCC(CC)(NC(=O)C(C)C)C(=O)N[C@@H](CCCNC(=N)N)C(=O)NC1(C(=O)NC(c2ccc(F)cc2)c2ccc(F)cc2)CCCC1,-0.92%,-1.15%,-1.6%,0.7%,-3.48%
CCC[N+]12[C@H](O)[C@@H](CC)[C@@H]3C[C@H]1[C@@H]1N(C)c4ccccc4[C@]14C[C@H]2[C@@H]3[C@H]4O [neo-gilurytmal],-1.96%,-1.28%,0.64%,1.4%,-3.83%
COc1ccc2[nH]c([S+]([O-])Cc3ncc(C)c(OC)c3C)nc2c1 (stereo not given) [omeprazole-magnesium],3.38%,2.29%,3.04%,6.47%,6.97%
Cc1cc(SCc2sc(-c3ccc(C(F)(F)F)cc3)nc2C)ccc1OCC(=O)O,-0.18%,1.2%,0.1%,1.79%,-2.99%
Nc1n[nH]c2nnc(-c3c(-c4ccccc4)nn4ccccc34)cc12,0.55%,-0.27%,-1.29%,1.74%,-2.81%
COc1cc2ncnc(Nc3ccc(F)c(Cl)c3)c2cc1NC(=O)/C=C/CN1CCCCC1 [dacomitinib],-4.89%,-7.71%,-13.6%,-15.7%,-20.6%
Cc1cc(NC(=O)Nc2ccc(F)c(F)c2)n(-c2ccccc2)n1,-0.5%,-1.46%,0.29%,-0.03%,0.43%

# Source: the supplement of paper PMC13380429
